Screening results (PubChem BioAssay)
GPR151 activ: human GPR151 activation. Q8TDV0. PathHunter beta-arrestin GPR151 cells, luminescence. activation, % at 11.2 µM. actives 1% (n = 650,000). AID 1508602; in the data active = activation above about 4.9%
Target sequence (Q8TDV0 whole entry, looked up): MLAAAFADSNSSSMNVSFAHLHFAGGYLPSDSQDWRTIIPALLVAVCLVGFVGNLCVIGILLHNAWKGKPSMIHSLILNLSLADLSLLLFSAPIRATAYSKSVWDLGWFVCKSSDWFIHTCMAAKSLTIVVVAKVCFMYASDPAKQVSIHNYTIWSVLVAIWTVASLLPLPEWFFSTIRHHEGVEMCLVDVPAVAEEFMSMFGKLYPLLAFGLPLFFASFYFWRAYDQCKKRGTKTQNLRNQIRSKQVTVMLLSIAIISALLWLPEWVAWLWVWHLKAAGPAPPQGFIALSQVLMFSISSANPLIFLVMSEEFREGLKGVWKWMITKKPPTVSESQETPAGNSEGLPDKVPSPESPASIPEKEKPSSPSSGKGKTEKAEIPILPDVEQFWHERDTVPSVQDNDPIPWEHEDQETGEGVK
MITF primary: inhibitors of human MITF; O75030; AlphaScreen MITF homodimerization, bead proximity signal; inhibition, % at 2.6 µM; actives 0.91% (n = 650,000); AID 1259374; in the data active = inhibition above about 50%
FBW7 activator: activators of human E3 ligase FBW7; AlphaScreen FBW7–phospho-cyclin E peptide binding, activator screen; Q969H0; actives 0.13% (n = 650,000); normalized activity (activation), % at 26.1 µM; in the data active = normalized activity above about 1.9%;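 also: purified mutant Fbw7 with reduced substrate affinity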
TEAD-YAP block: TEAD-YAP interaction inhibition | HEK-TIYL cells, TEAD-Gal4/YAP UAS-luciferase luminescence | inhibition, % at 9.12 µM | actives 1.4% (n = 640,000) | AID 1259422; in the data active = inhibition above about 32%
GPR151 confirm: confirmation of human GPR151 activators. GPR151 PathHunter beta-arrestin cells, luminescence, 90 min; % of EA-reagent control over plate median. activation, % at 11.2 µM. shares compounds with GPR151 activ. AID 1508609. 6,700 tested, under 10 active;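 active = mean percent activation across replicates above the confirmation screen cutoff of 4.91%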
GPR119 ag: activates human GPR119 in a GPR151 counter-screen | actives 0.3% (n = 6,700) | shares compounds with GPR151 activ | activation, % at 11.2 µM | AID 1508611 | GPR119 PathHunter beta-arrestin cells, luminescence, 90 min; 0 = compound-well median, 100 = enzyme-acceptor control;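 active = mean percent activation in the counterscreen above 29.09%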;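 also: counterscreen on off-target GPR119 to flag nonselective hits from the GPR151 activator screen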
A number is an active result; 0 = inactive; - = no result shown; ! = repeats disagree. An excerpt weighted towards active compounds, which were near 3.4% of everything screened.

SMILES | GPR151 activ | MITF primary | FBW7 activator | TEAD-YAP block | GPR151 confirm | GPR119 ag
Cc1cc(NC(=O)c2ccc(F)cc2)n(-c2nc3ccccc3[nH]2)n1 | 0 | 0 | 0 | 0 | - | -
CCc1ccc(Nc2nc(N3CCCC3)nc(N3CCCC3)n2)cc1 | 4.9 | 0 | 0 | 0 | 0 | 0
COc1ccc(-c2[nH]nc3c2C(c2cccc(Cl)c2Cl)C(C#N)=C(N)O3)cc1OC (configuration not stated) | 0 | 0 | 0 | 0 | - | -
O=C(COc1ccccc1)NCCc1cn2ccsc2n1 | 5.0 | 0 | 0 | 0 | 0 | 0
O=C(Nc1ccc2c(c1)CN(C(=O)C1CCOC1)CC2)c1ccc(C(F)(F)F)cc1 (configuration not stated) | 0 | 0 | 0 | 0 | - | -
O=C(CSc1nnnn1-c1ccccc1)Nc1ccc(OC(F)(F)F)cc1 | 7.7 | 0 | 0 | 0 | 0 | 0
CC(C)N1CCN(Cc2cccc(OCCO)c2)CC1CCO (configuration not stated) | 0 | 0 | 0 | 0 | - | -
C=CCNC(=O)C(=O)Nc1cccc(C(F)(F)F)c1 | 0 | 0 | 0 | 0 | - | -
COc1ccc(OC)c(CN2CCN(CC3CC4C=CC3C4)CC2)c1 (configuration not stated) | 0 | 0 | 0 | 0 | - | -
CCOC(=O)C1CCN(C(=O)CSCc2c(Cl)cccc2Cl)CC1 | 0 | 0 | 0 | 0 | - | -
Cc1cccc(-n2ncc3c(N4CCN(c5ccc(Cl)c(Cl)c5)CC4)ncnc32)c1 | 0 | 0 | 0 | 0 | - | -
CCS/C(=C(\C#N)C(N)=O)c1ccc(-c2ccccc2)[nH]1 | 5.2 | 0 | 0 | 0 | 0 | 0
COc1ccc(NC(=O)Cc2nc3ccccc3[nH]2)cc1 | 18 | 0 | 0 | 38 | 0 | 0
Cc1ccc(N=Cc2ccccc2O)cc1C#N | 5.6 | 0 | 0 | 0 | 0 | 0
CCN1/C(=C/c2ccc3cc(OC)ccc3[n+]2CC)Sc2cc(C)c(C)cc21 | 10.6 | 0 | 0 | 66.7 | 0 | 0
Cc1cc(NC(=O)c2ccccc2)ccc1-c1cc2ccccc2oc1=O | 0 | 0 | 0 | 0 | - | -
O=C(NCCCNCCCNC(=O)/C(=N/O)c1ccccc1)/C(=N/O)c1ccccc1 | 5.4 | 0 | 0 | 0 | 0 | 0
COc1ccc(NC(=O)CN(C)S(=O)(=O)c2ccc(Br)cc2)cc1OC | 0 | 0 | 0 | 0 | - | -
CN1CCOc2cc(S(=O)(=O)Nc3ccccc3F)ccc21 | 15.9 | 0 | 0 | 0 | 0 | 0
COCCn1c(SCC(=O)Nc2ccc(C)c(C)c2)nnc1C(C)C | 8.2 | 0 | 0 | 0 | 0 | 0
CC(C)CCNC(=O)C1CCC(=O)N1C(C)C (configuration not stated) | 5.2 | 0 | 0 | 0 | 0 | 0
CCOc1ccc(C(=S)N2CCCCC2)cc1 | 6.2 | 0 | 0 | 0 | 0 | 0
CC(C)C(=O)NCCc1nnc2n1CCN(Cc1cc3ccccc3o1)CC2 | 0 | 0 | 0 | 0 | - | -
CC(C)n1c(Nc2ccc(N3CCOCC3)cc2)nc2c(NC3CC3)ncnc21 | 0 | 0 | 0 | 0 | - | -
C=CCOc1ccccc1CN1CCc2nnc(CNC(=O)C3CCC(=O)N3)n2CC1 (configuration not stated) | 5.6 | 0 | 0 | 0 | 0 | 0
SMILES | GPR151 activ | MITF primary | FBW7 activator | TEAD-YAP block | GPR151 confirm | GPR119 ag
O=C(Nc1ccccc1)NC1C=CS(=O)(=O)C1 (configuration not stated) | 0 | 0 | 0 | 0 | - | -
O=C1CC(=O)N(Cc2ccco2)C(=O)N1 | 0 | 0 | 0 | 0 | - | -
CCN(c1ccc(C)c(C)c1)S(=O)(=O)c1ccc2c(c1)oc(=O)n2C | 0 | 0 | 0 | 0 | - | -
CCN(CC)CCCCNc1ncc2cc(-c3cc(OC)cc(OC)c3)c(NC(=O)NC(C)(C)C)nc2n1 | 5.3 | 0 | - | - | 0 | 0
O=[N+]([O-])c1ccc(-c2cn3cc(Cl)ccc3n2)cc1 | 0 | 0 | 0 | 0 | - | -
Cc1ccc(S(=O)(=O)N2CC(=O)N(CCc3ccccc3)C(=O)C2)cc1[N+](=O)[O-] | 0 | 0 | 0 | 0 | - | -
CCOC(=O)c1oc2ccccc2c1NC(=O)C1COc2ccccc2O1 (configuration not stated) | 5.5 | 0 | 0 | 0 | 0 | 0
CC(=O)N1CCc2ccc(S(=O)(=O)N3CCCc4ccccc43)cc21 | 6.7 | 0 | 0 | 54 | 0 | 0
COc1ccccc1CNC(=O)COc1cccc2ccccc12 | 5.6 | 0 | 0 | 0 | 0 | 0
CC1CCCCN1c1ncccc1C(=O)N1CCCC1 (configuration not stated) | 0 | 0 | 0 | 0 | - | -
O=C1CC(c2ccc(Cl)cc2)CC2=C1C(c1cc3c(cc1Br)OCO3)Nc1ccccc1N2 (configuration not stated) | 9.0 | 0 | 0 | 0 | 0 | 0
CC(=O)NC(=S)Nc1ccc(S(N)(=O)=O)cc1 | 5.5 | 0 | 0 | 0 | 0 | 0
Cn1c(NC(=O)c2ccco2)c(-c2cccs2)c(=O)c2ccccc21 | 6.6 | 0 | 0 | 0 | 0 | 0
CC(=O)N1CCc2cc(C(=O)CN3CC(C)CC(C)C3)ccc21 (configuration not stated) | 6.2 | 0 | 0 | 0 | 0 | 0
CCOC(=O)c1cnc2ccc(OC)cc2c1Nc1ccccc1C | 0 | 0 | 0 | 0 | - | -
COc1ccc(/C(C)=N/NC(=O)c2ccccc2[N+](=O)[O-])c(OC)c1 | 0 | 0 | 0 | 0 | - | -
CC(C)C(=O)NC(=S)Nc1cccc(-c2nc3ncccc3o2)c1 | 0 | 0 | 0 | 0 | - | -
CCCOc1ccc(-c2nnc(SCC(N)=O)n2-c2ccccc2)cc1 | 5.3 | 0 | 0 | 0 | 0 | 0
COc1cccc(CNC(=O)c2cc3ccc(-c4ccncc4)nc3[nH]2)c1 | 5.2 | 0 | 0 | 0 | 0 | 0
Oc1c(CN2CCOCC2)ccc2ccccc12 | 0 | 0 | 0 | 0 | - | -
FC(F)Oc1ccc(Nc2nccc(-c3cncc(N4CCOCC4)c3)n2)cc1 | 0 | 0 | 0 | 0 | - | -
Cc1cc(C)nc(SCC(=O)N/N=C/c2cccc(O)c2)n1 | 0 | 0 | 0 | 0 | - | -
COc1ccc(NC(=O)CNS(=O)(=O)c2cccc3nonc23)cc1Cl | 0 | 0 | 0 | 0 | - | -
COc1cccc(-c2csc(N3CCN(CC(=O)Nc4ccc(F)cc4)CC3)n2)c1 | 0 | 0 | 0 | 0 | - | -
Cc1ccc(SCC(=O)O/N=C(\N)c2cccc([N+](=O)[O-])c2)cc1 | 5.2 | 0 | 0 | 0 | 0 | 0
Cc1nc(N)n(N)c(=O)c1Cc1ccccc1 | 6.4 | 0 | 0 | 0 | 0 | 0
COc1ccccc1CNC(=O)CN(c1cc(C(F)(F)F)ccc1Cl)S(C)(=O)=O | 7.6 | 0 | 0 | 0 | 0 | 0
COc1ccc(Nc2cc(-c3cncc(-c4cccs4)c3)nc(C)n2)cc1 | 6.0 | 0 | 0 | 0 | 0 | 0
